Experiment [1] is described as follows: BSK_hDFCGF_SRB: Viability Assessment in the BioMAP Diversity Plus: hDFCGF Assay (AID 2283061).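 Also: cells exposed to compound for 24 h before the read.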 To be noted: primary human foreskin fibroblasts. Summed up: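 Human foreskin fibroblasts in 96-well plates were treated 24 h. Total protein was measured by 0.1% SRB staining after 10% TCA fixation, read at 560 nm. Data were fitted bidirectionally against DMSO.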
Read-out in experiment [2]: TIMP metallopeptidase inhibitor 1 (TIMP1), TIMP1 (gene 7076)
Put plainly: BSK_hDFCGF_TIMP1: BioMAP Diversity Plus: hDFCGF Assay for TIMP metallopeptidase inhibitor 1 (TIMP1) Biomarker Activity (AID 2283062). To be noted: primary human foreskin fibroblasts; actives raise or lower the signal. Summed up: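 Human foreskin fibroblast primary cultures dosed for 24 h; secreted/surface TIMP-1 quantified by ELISA. Bidirectional curve fitting against DMSO baseline; cytotoxicity tracked in parallel cultures by SRB total-protein staining.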

Read-out in experiment [3]: Monokine induced gamma interferon (MIG), CXCL9 (gene 4283)
Put plainly: BSK_hDFCGF_MIG: BioMAP Diversity Plus: hDFCGF Assay for Monokine induced gamma interferon (MIG) Biomarker Activity (AID 2283063). To be noted: primary human foreskin fibroblasts; actives raise or lower the signal. Summed up:
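MIG/CXCL9 measured by ELISA 24 h after dosing primary human skin fibroblasts. Activity fitted in both directions against DMSO controls. Cytotoxicity was checked in parallel cultures by SRB staining read at 560 nm.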

Read-out in experiment [4]: Matrix Metallopeptidase 1 (MMP1), MMP1 (gene 4312)
Briefly: BSK_hDFCGF_MMP1: BioMAP Diversity Plus: hDFCGF Assay for Matrix Metallopeptidase 1 (MMP1) Biomarker Activity (AID 2283064). To be noted: primary human foreskin fibroblasts; actives raise or lower the signal. Summed up: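 ELISA read-out of MMP1 from human foreskin fibroblasts (primary skin cells), 24 h post-dose. Gain or loss of signal was fitted bidirectionally versus DMSO negative control; cytotoxicity was checked by SRB in parallel cultures.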

Read-out in experiment [5]: Vascular cell adhesion molecule 1 (VCAM1), VCAM1 (gene 7412)
Briefly: BSK_hDFCGF_VCAM1: BioMAP Diversity Plus: hDFCGF Assay for Vascular cell adhesion molecule 1 (VCAM1) Biomarker Activity (AID 2283065).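 As to AC50: VCAM-1 protein level quantified by ELISA after 24 h chemical exposure.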 To be noted: primary human foreskin fibroblasts; actives raise or lower the signal. Summed up:
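Human foreskin fibroblast primary cells dosed with chemical, VCAM-1 measured by ELISA at 24 h. Bidirectional curve fitting relative to DMSO as negative control/baseline.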

Read-out in experiment [6]: Intercellular Adhesion Molecule 1 (ICAM1), ICAM1 (gene 3383)
Briefly: BSK_KF3CT_ICAM1: BioMAP Diversity Plus: KF3CT Assay for Intercellular Adhesion Molecule 1 (ICAM1) Biomarker Activity (AID 2283067). The following applies: primary human keratinocytes with fibroblasts; actives raise or lower the signal. Summed up: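 Human keratinocyte–foreskin fibroblast co-culture was treated for 24 h. Cell-surface ICAM-1 was quantified by ELISA, fitted bidirectionally relative to DMSO. Cytotoxicity was checked in parallel cultures by SRB total-protein staining.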

Read-out in experiment [7]: Interferon-gamma inducible Protein 10 (IP10), CXCL10 (gene 3627)
Briefly: BSK_KF3CT_IP10: BioMAP Diversity Plus: KF3CT Assay for Interferon-gamma inducible Protein 10 (IP10) Biomarker Activity (AID 2283068). The following applies: primary human keratinocytes with fibroblasts; actives raise or lower the signal. Summed up:
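KF3CT co-culture (keratinocytes + foreskin fibroblasts), 24 h compound, IP-10 by ELISA; bidirectional fit vs DMSO baseline.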

The nature of experiment [8]: BSK_KF3CT_SRB: Viability Assessment in the BioMAP Diversity Plus: KF3CT Assay (AID 2283069).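 Also: read 24 h after compound addition.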 The following applies: primary human keratinocytes with fibroblasts. Summed up:
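SRB read-out at 560 nm (0.1% stain, TCA-fixed cells) gauges overt cytotoxicity in a human skin keratinocyte–fibroblast co-culture 24 h post-dosing. Signal change was fitted bidirectionally relative to DMSO control.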

Read-out in experiment [9]: Interleukin-1 alpha (IL1a), IL1A (gene 3552)
Put plainly: BSK_KF3CT_IL1a: BioMAP Diversity Plus: KF3CT Assay for Interleukin-1 alpha (IL1a) Biomarker Activity (AID 2283070). The following applies: primary human keratinocytes with fibroblasts; actives raise or lower the signal. Summed up:
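Primary skin co-culture (keratinocytes, foreskin fibroblasts), 24 h exposure; ELISA for IL-1a; bidirectional curve fit vs DMSO.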

Read-out in experiment [10]: C-C motif chemokine 2 (Homo sapiens) (UniProt P13500)
Briefly: BSK_KF3CT_MCP1: BioMAP Diversity Plus: KF3CT Assay for Monocyte Chemoattractant Protein 1 (MCP1/CCL2) Biomarker Activity (AID 2283073). To be noted: primary human keratinocytes with fibroblasts; actives raise or lower the signal. Summed up:
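Human keratinocyte–foreskin fibroblast co-culture; MCP-1 measured by ELISA 24 h after dosing. Bidirectional fit vs DMSO; cytotoxicity tracked by SRB total protein in parallel cultures.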

Read-out in experiment [11]: Matrix Metallopeptidase 9 (MMP9), MMP9 (gene 4318)
Briefly: BSK_KF3CT_MMP9: BioMAP Diversity Plus: KF3CT Assay for Matrix Metallopeptidase 9 (MMP9) Biomarker Activity (AID 2283074).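 As to AC50: MMP9 protein level quantified by ELISA in the co-culture.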 The following applies: primary human keratinocytes with fibroblasts; actives raise or lower the signal. Summed up:
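ELISA read-out of MMP-9 at 24 h post-dosing in a co-culture of human skin keratinocytes and foreskin fibroblasts. Gain or loss of signal was fitted in both directions against DMSO.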

Read-out in experiment [12]: urokinase plasminogen activator (uPA), PLAU (gene 5328)
Put plainly: BSK_KF3CT_uPA: BioMAP Diversity Plus: KF3CT Assay for urokinase plasminogen activator (uPA) Biomarker Activity (AID 2283075). The following applies: primary human keratinocytes with fibroblasts; actives raise or lower the signal. Summed up: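 Skin co-culture (keratinocytes + foreskin fibroblasts), human primary; 24 h post-dose; uPA by ELISA; gain/loss fit vs DMSO baseline.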

Read-out in experiment [13]: E-selectin (Homo sapiens) (UniProt P16581)
Briefly: BSK_LPS_Eselectin: BioMAP Diversity Plus: LPS Assay for Eselectin Biomarker Activity (AID 2283077). To be noted: primary human HUVEC with PBMC; actives raise or lower the signal. Summed up: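 Human umbilical vein endothelial cells co-cultured with PBMC under LPS stimulation; cell-surface E-selectin measured by ELISA 24 h after dosing. Change in either direction versus DMSO, with SRB total-protein staining in parallel cultures for cytotoxicity.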

Read-out in experiment [14]: Interleukin-8 (IL8), CXCL8 (gene 3576)
Put plainly: BSK_LPS_IL8: BioMAP Diversity Plus: LPS Assay for Interleukin-8 (IL8) Biomarker Activity (AID 2283078). To be noted: primary human HUVEC with PBMC; actives raise or lower the signal. Summed up:
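Human umbilical vein endothelial cells co-cultured with PBMC, LPS-stimulated, exposed to compound for 24 h. IL-8 quantified by ELISA; fitted in both directions against DMSO, with SRB total-protein staining of parallel cultures for cytotoxicity.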

Experiment [15] is described as follows: BSK_LPS_SRB: Viability Assessment in the BioMAP Diversity Plus: LPS Assay (AID 2283079).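 Also: total protein by sulforhodamine B absorbance as a cytotoxicity measure; measured one day after compound addition.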 To be noted: primary human HUVEC with PBMC. Summed up: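 Co-culture of human umbilical vein endothelial cells and PBMC, read 24 h after dosing. Total protein by 0.1% SRB staining after 10% TCA fixation, absorbance at 560 nm; bidirectional fit against DMSO.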
Read-out in experiment [16]: Interleukin-1 alpha (IL1a), IL1A (gene 3552)
Briefly: BSK_LPS_IL1a: BioMAP Diversity Plus: LPS Assay for Interleukin-1 alpha (IL1a) Biomarker Activity (AID 2283080). To be noted: primary human HUVEC with PBMC; actives raise or lower the signal. Summed up: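 Human umbilical vein endothelial cells co-cultured with PBMC and stimulated with LPS; IL-1a measured by ELISA 24 h after dosing. Bidirectional fitting against DMSO; cytotoxicity checked by SRB staining in parallel cultures.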

Read-out in experiment [17]: Plasminogen activator inhibitor-1 (PAI1), SERPINE1 (gene 5054)
Put plainly: BSK_hDFCGF_PAI1: BioMAP Diversity Plus: hDFCGF Assay for Plasminogen activator inhibitor-1 (PAI1) Biomarker Activity (AID 2283066). To be noted: primary human foreskin fibroblasts; actives raise or lower the signal. Summed up: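 PAI-1 levels in human dermal foreskin fibroblasts were quantified by ELISA 24 h after dosing, with gain or loss analysed against DMSO. Overt cytotoxicity was checked by sulforhodamine B total-protein staining in parallel cultures.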

Read-out in a further experiment: CD40, CD40 (gene 958)
Briefly: BSK_LPS_CD40: BioMAP Diversity Plus: LPS Assay for CD40 Biomarker Activity (AID 2283076). The following applies: primary human HUVEC with PBMC; actives raise or lower the signal. Summed up:
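HUVEC plus PBMC co-culture stimulated with LPS; CD40 quantified by ELISA 24 h after compound dosing. Fitting was bidirectional relative to DMSO. SRB staining of parallel cultures flagged overt cytotoxicity.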

Read-out in experiment [18]: TIMP metallopeptidase inhibitor 2 (TIMP2), TIMP2 (gene 7077)
Put plainly: BSK_KF3CT_TIMP2: BioMAP Diversity Plus: KF3CT Assay for TIMP metallopeptidase inhibitor 2 (TIMP2) Biomarker Activity (AID 2283071). To be noted: primary human keratinocytes with fibroblasts; actives raise or lower the signal. Summed up: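 TIMP-2 measured by ELISA at 24 h in human keratinocyte/fibroblast primary co-cultures exposed to chemicals. Both increases and decreases were fitted against DMSO. Parallel cultures were stained with SRB for total protein as an overt-cytotoxicity check.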

The source made the active and inactive calls. The calls were made as follows: active = hit-call score of the fitted dose curve at least 0.9, where 1 is the maximum; inactive = score below 0.9.

Sequence of E-selectin (Homo sapiens) (P16581 whole entry, looked up): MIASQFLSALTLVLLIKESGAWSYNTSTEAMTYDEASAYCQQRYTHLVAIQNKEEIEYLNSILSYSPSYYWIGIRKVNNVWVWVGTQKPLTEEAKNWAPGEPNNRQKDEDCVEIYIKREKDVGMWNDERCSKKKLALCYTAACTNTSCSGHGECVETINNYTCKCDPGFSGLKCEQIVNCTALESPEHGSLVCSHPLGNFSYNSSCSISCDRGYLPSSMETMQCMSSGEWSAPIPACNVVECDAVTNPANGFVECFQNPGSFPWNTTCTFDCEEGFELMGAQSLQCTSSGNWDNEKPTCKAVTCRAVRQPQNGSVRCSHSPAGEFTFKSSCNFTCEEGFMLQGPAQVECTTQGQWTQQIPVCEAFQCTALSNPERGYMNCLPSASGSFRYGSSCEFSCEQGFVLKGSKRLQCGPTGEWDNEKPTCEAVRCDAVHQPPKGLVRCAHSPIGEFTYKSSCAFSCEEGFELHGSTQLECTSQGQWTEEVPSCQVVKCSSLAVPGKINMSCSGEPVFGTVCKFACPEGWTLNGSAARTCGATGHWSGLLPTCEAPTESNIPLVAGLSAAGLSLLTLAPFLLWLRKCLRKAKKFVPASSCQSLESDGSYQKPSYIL

For orientation: AC50 means the concentration giving half of the maximal activity seen. For `CC(C)(C)c1cc(O)c(C(C)(C)C)cc1O`, the outcome in experiment [1], in experiment [2], in [4], in experiment [6], in experiment [7] and in experiment [8] was inactive. Also, the result in [9], in experiment [10], in experiment [11], in [12], in experiment [15] and in [16] was inactive. Moreover, the AC50 was 20 µM (active) in [3], 20 µM (active) in experiment [5], 7.72 µM (active) in experiment [13] and 1.39 µM (active) in [14].

In the case of `CCCCCCC(=O)OCC`, the result in experiment [1], in experiment [2], in experiment [3], in experiment [4], in experiment [17] and in [6] was inactive. For the same molecule, the result in experiment [7], in experiment [8], in experiment [9], in [10], in experiment [11] and in experiment [12] was inactive. In addition, the outcome in the experiment with CD40, CD40 (gene 958) is “inactive”; in experiment [13] it was “inactive”; in experiment [14], “inactive”; in [15] it was “inactive”; in [16] it was “inactive”.

Take `CCc1c(C(=O)NN2CCCCC2)nn(-c2ccc(Cl)cc2Cl)c1-c1ccc(Br)cc1`: the AC50 was 2.85 µM (active) in [1]; 3.54 µM (active) in experiment [2]; 4.28 µM (active) in [3]; 3.03 µM (active) in [4]; 3.82 µM (active) in [5]; 13.1 µM (active) in experiment [7]. The AC50 in [9] is 9.35 µM (active); in [18], 5.8 µM (active); in experiment [10], 13 µM (active); in experiment [11], 4.31 µM (active); in experiment [12], 7.27 µM (active); in the experiment with CD40, CD40 (gene 958), 12.3 µM (active). Further, the AC50 in [13] was 7.44 µM (active); in experiment [14], 5.2 µM (active); in experiment [15], 9.94 µM (active); in [16], 10.4 µM (active). For the same molecule, the result in experiment [6] was inactive.

On to `Cc1ccc(C)c(C)c1`, for which the result in [1], in [2], in experiment [3], in experiment [4], in [5] and in [6] was inactive. In addition, the result in experiment [7], in [8], in experiment [9], in experiment [18], in experiment [10] and in experiment [11] was inactive. Moreover, the outcome in experiment [12] was “inactive”; with CD40, CD40 (gene 958), “inactive”; in experiment [13], “inactive”; in experiment [14] it was “inactive”; in experiment [15] it was “inactive”; in [16] it was “inactive”.

(Values after PubChem BioAssay (EPA / NIEHS).)
